Measurements taken from PubChem BioAssay (NCI).
About 83,000 compounds went through this panel and 20% of them were active in at least one assay; those are over-represented in the sample as a whole.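 Method: cells in 96-well plates; compound added at one concentration; 48 h incubation; percent growth measured; values under 10 scored active.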 A number with no mark means an inactive call. Calls of active or inactive are those of the source.

How the values were obtained:
Experiment in all cases: NCI-60 one-dose screen, 48 h (100 = growth as untreated, 0 = no growth, -100 = all killed)
Settings in all cases: 10 µM unless noted
NCI-H23 lung = tested on: NCI-H23 lung
NCI-H226 lung = tested on: NCI-H226 lung
NCI-H322M lung = tested on: NCI-H322M lung
HOP-62 NSCLC = tested on: HOP-62 NSCLC
NCI-H460 lung = tested on: NCI-H460 lung
NCI-H522 lung = tested on: NCI-H522 lung
A549/ATCC NSCLC = tested on: A549/ATCC NSCLC
786-0 renal = tested on: 786-0 renal
COLO 205 colon = tested on: COLO 205 colon

Compound	growth (NCI-H23 lung)	growth (NCI-H226 lung)	growth (NCI-H322M lung)	growth (HOP-62 NSCLC)	growth (NCI-H460 lung)	growth (NCI-H522 lung)	growth (A549/ATCC NSCLC)	growth (786-0 renal)	growth (COLO 205 colon)
CCCCCCCS(=O)(=O)N1CCCC(C(=O)Nc2nc3ccc(NC(=O)c4ccc(F)c(OC)c4F)cc3s2)C1 (configuration not stated)	27.3%	31.8%	77.7%	60.8%	69.7%	24.7%	60.5%	50%	82.9%
Cn1nc(C(F)(F)F)cc1-c1cc(Cl)c(COc2ccc(Cl)cc2)c(-c2ccc(Cl)c(C(F)(F)F)c2)c1O	-46.7% (active)	-39.5% (active)	6.41% (active)	-40.9% (active)	-48.1% (active)	-27.7% (active)	2.95% (active)	-63.5% (active)	-83.2% (active)
CC1=C(C#N)C2=NNCC(c3ccccc3)=NN2C(c2ccccc2)=C1	105%	111%	105%	85.6%	111%	93.7%	99.3%	98.2%	113%
O=C(Cn1c(/C=C/c2ccccc2)nc2ccccc2c1=O)Nc1ccc(Cl)cc1	59.8%	30.2%	74.8%	57.9%	38.7%	76.7%	33.8%	-48.9% (active)	78.4%
C=C1CC[C@@H]2[C@]3(C)COC(c4cn[nH]c4-c4cccc(Cl)c4)O[C@@H]3CC[C@@]2(C)[C@@H]1C/C=C1/C(=O)OCC1O (some centres not stated)	-79.8% (active)	-91.1% (active)	37.9%	0.166% (active)	-3.88% (active)	-60% (active)	-19.2% (active)	-92.7% (active)	-35% (active)
COc1c(F)ccc(C(=O)Nc2ccc3nc(NC(=O)C4CCCN(S(=O)(=O)c5cccc(Cl)c5)C4)sc3c2)c1F (configuration not stated)	88.9%	77.3%	87.2%	103%	82%	79%	68%	61%	86.2%
O=C(NN1C(=O)/C(=C/C=C/c2ccc([N+](=O)[O-])o2)SC1=S)c1cccc(O)c1	-89% (active)	-92.2% (active)	-66.9% (active)	-73.5% (active)	-49.3% (active)	-96.6% (active)	-67.4% (active)	-91.5% (active)	-79.7% (active)
O=C(/C=C/c1ccc(-c2ccccc2)cc1)c1nc2ccccc2n1Cc1ccc(Br)cc1	24.7%	24.3%	72.4%	56.4%	16.8%	71%	64.7%	39.3%	76.7%
COc1ccc(C(=O)/C=C/c2ccc(Cl)c(Cl)c2)cc1S(N)(=O)=O	-23.6% (active)	25.5%	21.3%	-47.1% (active)	7.22% (active)	-47.2% (active)	11.2%	-94.4% (active)	-75.9% (active)
CC1(c2cc3cc(Br)ccc3oc2=O)NC(=O)c2c(/C=C/C(=O)OC3CC4CCC3(C)C4(C)C)cccc2N1 (configuration not stated)	79.1%	75.9%	81.2%	92.5%	73.6%	68.3%	54.6%	91.5%	88.7%
Cn1cc(-c2cc(N)n3nc(-c4cn(C)c5ncc(Br)cc45)cc3n2)c2cc(Br)cnc21	-31.1% (active)	78%	69.1%	48.3%	-65.6% (active)	51.2%	-22.3% (active)	-40.8% (active)	12.3%
CCC(C)(C)c1ccc(OCCCCN2CCN(c3ccncc3)CC2)cc1	22.1%	39.8%	83.9%	37.4%	24.9%	36%	47.4%	-56.4% (active)	-81.9% (active)
COc1ccc(-c2nc3cc(C)ccc3n2CC(=O)N=Nc2c(O)[nH]c3ccc(Br)cc23)cc1	-45.5% (active)	-13.4% (active)	14.2%	-49.7% (active)	8.15% (active)	25%	-68.6% (active)	25.6%	-47.2% (active)
O=c1cc(-c2ccccc2)oc2cc(OCCCC[P+](c3ccccc3)(c3ccccc3)c3ccccc3)cc(O)c12	-93% (active)	-29% (active)	-100% (active)	-63.6% (active)	-75.8% (active)	-81.9% (active)	-56% (active)	-69.5% (active)	-56.3% (active)
COc1c(F)ccc(C(=O)Nc2ccc3nc(NC(=O)C4CCCN(S(=O)(=O)c5cccc(Br)c5)C4)sc3c2)c1F (configuration not stated)	96.3%	88.4%	94%	107%	80.3%	78.9%	75.6%	70%	86.4%
COc1c(F)ccc(C(=O)Nc2ccc3nc(NC(=O)C4CCCN(S(=O)(=O)c5ccc(Br)c(F)c5)C4)sc3c2)c1F (configuration not stated)	87.3%	80.8%	94.5%	105%	84.1%	81.9%	73.7%	52.7%	81.8%
O=C1CC(Sc2n[nH]c(-c3ccncc3)n2)C(=O)N1c1ccc(Br)cc1 (configuration not stated)	104%	117%	104%	98.9%	117%	-33.6% (active)	106%	106%	116%
Cc1ccc(C2=NN(c3nc(-c4cc5ccccc5oc4=O)cs3)C(c3ccc(C)cc3)C2)cc1 (configuration not stated)	95.6%	88.8%	102%	91.2%	120%	100%	109%	110%	111%
COc1ccc(-c2ccnc(SCc3cc4ccccc4[nH]c3=O)n2)cc1OC	15.6%	-23.1% (active)	-51.5% (active)	-53.5% (active)	8.25% (active)	-21.2% (active)	11.7%	-25.4% (active)	4.51% (active)
COc1ccc2[nH]c(=O)c(CSc3nccc(-c4ccc(OC)c(OC)c4)n3)cc2c1	35.4%	-13.2% (active)	40.6%	0.29% (active)	18.1%	-17.4% (active)	18.3%	30.4%	36.5%
COCOc1cc2c(=O)c(C)c(C(=O)N[C@@H](Cc3ccccc3)C(O)C(=O)NCc3ccccc3)oc2cc1OC (some centres not stated)	30%	-40.2% (active)	80.6%	6.54% (active)	-9.86% (active)	-11% (active)	51.7%	-0.746% (active)	49.5%
COc1ccc(C2=NN(C(C)=O)C(c3ccc(OCc4ccc(Cl)cc4)c(OC)c3)C2)cc1OC (configuration not stated)	58%	49.9%	81.9%	76.2%	41.3%	28.5%	29%	57.9%	41.3%
Cn1cc(-c2cc3nc(-c4cn(C)c5ncccc45)cc(N)n3n2)c2ccccc21	55.6%	-21.6% (active)	37%	-13.6% (active)	3.16% (active)	-4.18% (active)	15.2%	-52.9% (active)	3.03% (active)
COc1ccc(-c2ccnc(SCc3cc4cc(OC)ccc4[nH]c3=O)n2)cc1	25.8%	39.4%	48.1%	34.7%	14.9%	11.8%	20.2%	44.1%	15.7%
COc1ccc(-c2ccc(SCC(=O)NCCc3ccc(S(N)(=O)=O)cc3)nn2)cc1	64.2%	77%	96.2%	81.3%	107%	70%	86.6%	85.8%	95.4%
Clc1cccc(N/N=C/c2c[nH]c3ccc(Br)cc23)n1	39.8%	22.4%	51.6%	54.1%	12.9%	-27.8% (active)	30.2%	13%	31.9%
Brc1ccc(N/N=C/c2c[nH]c3ccc(Br)cc23)nc1	-58.2% (active)	3.09% (active)	17.6%	-16.7% (active)	-75.3% (active)	-55.5% (active)	0.0958% (active)	-23.8% (active)	-89.1% (active)
Brc1ccc(-c2n(Cc3ccc4ccccc4c3)c(-c3ccccc3)c(-c3ccccc3)[n+]2Cc2ccc3ccccc3c2)cc1	-89.3% (active)	-51.6% (active)	-99.1% (active)	-83.4% (active)	-81.3% (active)	-90.9% (active)	-88.8% (active)	-79.3% (active)	-78.2% (active)
